Results from PubChem BioAssay (NCATS).
Results filed as inconclusive are left out. A call without a number means that no potency is given here. Active and inactive are the calls of the source. Calls follow the shape of the dose curve; as a rule, active = well fitted cell-killing curve with a large enough effect; inconclusive = small, poorly fitted or top-dose-only effect; inactive = flat fitted curve, though single readings scatter.

Test: qHTS assay to identify small molecule inhibitors of chordoma cells - UCH-2 (AID 1259356)
Settings: UCH-2 chordoma viability, CellTiter-Glo ATP luminescence, 48 h; series mostly up to 46.1 µM

Row | SMILES | Potency
1 | OCCN1CCN(CC/C=C2/c3ccccc3Sc3ccc(Cl)cc32)CC1 | inactive
2 | COc1ccc([C@@H]2CC(=O)c3c(O)cc(O[C@@H]4O[C@H](CO[C@@H]5O[C@@H](C)[C@H](O)[C@@H](O)[C@H]5O)[C@@H](O)[C@H](O)[C@H]4O)cc3O2)cc1O | inactive
3 | O=c1n(CC2CO2)c(=O)n(CC2CO2)c(=O)n1CC1CO1 (stereo not drawn) | inactive
4 | CC(C)(C)NC[C@H](O)COc1ccccc1C1CCCC1 | inactive
5 | COc1ccccc1N1CCN(CCCC(=O)c2ccc(F)cc2)CC1 | inactive
6 | O=C(O)[C@H]1CN(C/C=C/P(=O)(O)O)CCN1 | inactive
7 | NCC(O)CC(=O)O (stereo not drawn) | inactive
8 | CC(C)NCC(O)COc1ccccc1-n1cccc1 (stereo not drawn) | inactive
9 | CN(C)CCOc1ccc(/C(=C(/CCCl)c2ccccc2)c2ccccc2)cc1 | inactive
10 | CO[C@H]1C[C@@H]2CC[C@@H](C)[C@@](O)(O2)C(=O)C(=O)N2CCCC[C@H]2C(=O)O[C@H]([C@H](C)C[C@@H]2CC[C@@H](OC(=O)C(C)(CO)CO)[C@H](OC)C2)CC(=O)[C@H](C)/C=C(\C)[C@@H](O)[C@@H](OC)C(=O)[C@H](C)C[C@H](C)/C=C/C=C/C=C/1C | inactive
11 | CC(=O)c1ccc2c(c1)N(CCCN1CCN(CCO)CC1)c1ccccc1S2 | inactive
12 | CC(=O)[C@H]1CC[C@H]2[C@@H]3C=CC4=CC(=O)CC[C@@]4(C)[C@H]3CC[C@]12C | inactive
13 | CC(C)CCC[C@@H](C)[C@H]1CC(=O)C2=C3CC[C@H]4C[C@@H](O)CC[C@]4(C)[C@H]3CC[C@@]21C | inactive
